# Compounds with a hit are over-represented: about 4.2% of the library has one in this group of screens.
# DAX1 StAR inh: DAX1 (NR0B1) inhibitors on StAR promoter, primary screen, cell-based, luminescence, SF-1 (NR5A1), full-length DAX-1; HEK293T StAR-luciferase reporter, SF-1/DAX-1 repression relief; actives 1.1% (n = 370,000); inhibition, % at 6.8 µM; AID 652010, 2013;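 active = inhibition above the mean over all tested compounds plus 3 SD, cut at about 3.6% in these data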;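 also: higher inhibition means more luminescence from relief of DAX-1 repression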
# ssDAF-12 act: S. stercoralis DAF-12 nuclear receptor activators, primary screen, cell-based, luminescence, HEK293, GRIP1 co-expression, lit1-tk-luc; Nuclear hormone receptor DAF-12 (Strongyloides stercoralis); HEK293 ssDAF-12/GRIP1 lit1-tk-luc reporter; % of 3 µM dafachronic acid response; activation, % at 6.8 µM; actives 1% (n = 370,000);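 active = activation above the mean over all tested compounds plus 3 SD, cut at about 0.9% in these data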
# esBAF inh: Bmi1 luciferase reporter increase in mESCs, primary screen, esBAF inhibitor project, mouse ES cells, Bmi1 luciferase knock-in, single point; 24 h; 100% = twice the neutral-well signal; reporter increase, % at 12.5 µM; actives 2% (n = 350,000); AID 602393, 2012; in the data active = activation above about 40%; inconclusive = no clear call, values can overlap the other calls;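 also: a rise in the Bmi1 reporter signal indicates esBAF inhibition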
# Wnt bcat act: Wnt/beta-catenin pathway activators, primary screen, cell-based, plate reader, single point | Wnt/beta-catenin reporter cell assay, activator | actives 1.2% (n = 300,000) | activation, % at 9.35 µM; in the data active = activation above about 30%, passing the limit was not always enough; inconclusive = no clear call, values can overlap the other calls
# hcDAF12 agonist: H. contortus DAF-12 nuclear receptor activators, primary screen, cell-based, luminescence, HEK293, lit1-tk-luc reporter | actives 1.4% (n = 370,000) | HEK293 hcDAF-12 lit1-tk-luc reporter; 0% DMSO, 100% Δ7-dafachronic acid | activation, % at 6.8 µM;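 active = activation above the mean of all tested compounds plus 3 SD, cut at about 5.5% in these data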
# hgDAF-12 ag: H. glycines DAF-12 receptor agonists, primary screen, cell-based, luminescence, HEK293, GAL4 fusion, UAS-luciferase; Nuclear hormone receptor DAF-12 (Heterodera glycines), GAL4 fusion; HEK293 GAL4-hgDAF12 UAS-luciferase reporter, agonist luminescence; normalized to butyrate control; activation, % at 6.8 µM; actives 1.8% (n = 370,000); AID 687014, 2013;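 active = activation above a cutoff set at the mean of all screened compounds plus 3 SD, cut at about 10% in these data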
# DAX1 conf: DAX1 (NR0B1) inhibitors relieving SF-1 repression, confirmation, cell-based, luminescence, HEK293T, full-length DAX-1, SF-1 activated StAR promoter. shares compounds with DAX1 StAR inh. HEK293T StAR-promoter luciferase reporter, SF-1/DAX-1 repression. inhibition, % at 6.8 µM. actives 87% (n = 2,400). AID 652134, 2013;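 active = inhibition above the average of every tested compound plus 3 SD, cut at about 3.8% in these data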
# Target sequence (P51843 whole entry, looked up): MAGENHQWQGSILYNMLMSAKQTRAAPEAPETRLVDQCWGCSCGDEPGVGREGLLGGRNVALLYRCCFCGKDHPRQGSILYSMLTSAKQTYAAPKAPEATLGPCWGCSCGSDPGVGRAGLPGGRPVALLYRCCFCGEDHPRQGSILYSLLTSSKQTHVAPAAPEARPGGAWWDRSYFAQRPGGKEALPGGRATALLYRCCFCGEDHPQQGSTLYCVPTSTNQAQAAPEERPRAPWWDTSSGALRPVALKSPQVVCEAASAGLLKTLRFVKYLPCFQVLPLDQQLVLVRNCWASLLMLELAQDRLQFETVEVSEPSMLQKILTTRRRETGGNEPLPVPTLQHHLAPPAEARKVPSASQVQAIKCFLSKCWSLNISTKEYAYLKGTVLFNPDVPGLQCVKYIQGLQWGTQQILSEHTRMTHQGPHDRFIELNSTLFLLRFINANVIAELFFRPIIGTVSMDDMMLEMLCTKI
# SF1 AF2mut Luc: StAR reporter signal changes without DAX1, counter-screen for DAX1 inhibitor project, cell-based, luminescence, AF-2 mutant SF-1, transactivation | inhibition, % at 6.8 µM | HEK293 StAR-luciferase, SF-1 AF2 mutant | actives 78% (n = 2,400) | AID 652136, 2013 | shares compounds with DAX1 StAR inh;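 active = inhibition above the mean of all tested compounds plus 3 SD, cut at about 3% in these data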
# LXRb hcDAF ctr: LXR agonists, Gal4 luciferase reporter, confirmation, counter-screen for hcDAF-12 agonist project, cell-based, luminescence, HEK293, H. contortus campaign. shares compounds with hcDAF12 agonist. HEK293 Gal4-LXR tk-luc reporter, 24 h; normalized: DMSO 0%, positive control 100%. activation, % at 6.8 µM. 3,400 tested, under 10 active;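 active = mean percent activation of the reporter above a cutoff set as the average over tested compounds plus their standard deviation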
# hcDAF12 conf: H. contortus DAF-12 receptor agonists, confirmation, cell-based, luminescence, HEK293, lit1-tk-luc, triplicate; shares compounds with hcDAF12 agonist; HEK293 hcDAF-12 lit1-tk-luc reporter; % of Δ7-dafachronic acid response; activation, % at 6.8 µM; actives 61% (n = 3,400);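 active = mean activation across triplicate tests above the threshold derived from the earlier primary screen, cut at about 5.5% in these data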
# Hits are given with their value; . = inactive; ? = inconclusive; / = not tested or not shown; ! = repeats disagree.
SMILES,DAX1 StAR inh,ssDAF-12 act,esBAF inh,Wnt bcat act,hcDAF12 agonist,hgDAF-12 ag,DAX1 conf,SF1 AF2mut Luc,LXRb hcDAF ctr,hcDAF12 conf
CCC(=O)N(C)C[C@H]1Oc2cc(-c3ccccc3)ccc2S(=O)(=O)N([C@@H](C)CO)C[C@@H]1C,/,/,.,/,/,/,/,/,/,/
O=C(C[C@H]1CC[C@H]2[C@@H](COC[C@H](O)CN2Cc2ccccc2F)O1)N[C@@H]1CCN(Cc2ccccc2)C1,/,/,.,/,/,/,/,/,/,/
Cc1ccc(NC(=O)CSCC(=O)NCc2ccco2)cc1,.,.,.,.,.,.,/,/,/,/
Cc1ccc(-c2cc3nc(C)cc(C)n3n2)cc1,4.5,5.6,59.9,.,17.4,21.0,10.8,6.2,.,18.2
Cc1ccccc1/C=N/NC(=O)c1sccc1C,6.2,2.0,/,80.2,12.1,27.1,14.9,10.2,.,.
O=c1[nH]c(COc2ccc(Cl)cc2Br)nc2ccccc12,7.1,.,/,.,8.7,12.2,8.8,8.9,.,.
Oc1ccc(N=Nc2c(O)ccc3ccccc23)cc1,.,.,.,.,.,.,/,/,/,/
CC(=O)c1ccc(C(=O)N2CCc3c([nH]c4ccccc34)C2c2cccc(C)n2)s1 (configuration not stated),.,.,.,.,.,.,/,/,/,/
c1ccc(-c2csc(Nc3ccc4c(c3)OCCO4)n2)cc1,6.9,3.1,.,45.9,15.0,18.6,19.9,7.0,.,16.3
Cc1noc(C)c1NC(=O)N(C)C[C@@H]1Oc2ncc(C#CC(C)(C)O)cc2C(=O)N([C@H](C)CO)C[C@@H]1C,/,/,.,/,/,/,/,/,/,/
Cc1ccc(Oc2ccc(Cl)cc2N)cc1,.,.,/,.,.,.,/,/,/,/
CC(=O)N(C)C[C@H]1Oc2cc(C#CC(C)C)ccc2S(=O)(=O)N([C@H](C)CO)C[C@@H]1C,/,/,.,/,/,/,/,/,/,/
CC(C)c1ccc(-n2cnn(-c3ncccc3[N+](=O)[O-])c2=O)cc1,6.8,2.4,/,.,21.9,22.1,19.7,10.3,.,14.4
C[C@H](CO)N1C[C@H](C)[C@@H](CN(C)C(=O)Nc2ccccc2)Oc2ccc(NC(=O)Nc3ccc(F)cc3)cc2CC1=O,/,/,.,/,/,/,/,/,/,/
O=C1C(Nc2ccccc2)=C/C(=N/S(=O)(=O)c2cccs2)c2ccccc21,/,/,.,/,/,/,/,/,/,/
Cc1ccc2nc(N3C(=O)C(O)=C(C(=O)c4ccco4)C3c3cccs3)sc2c1 (configuration not stated),5.3,.,/,/,9.1,13.3,5.9,.,.,.
c1ccc(-c2cn3c4c(sc3n2)CCCC4)cc1,6.2!,.,.,.,8.5,.,10.0,.,.,18.8
COc1ccc(C2NC(=S)NC3=C2CCCC3=C2SCCS2)cc1 (configuration not stated),88.0,.,.,?,7.9,50.2,12.9,.,.,.
Cc1ccc(SCCSc2nc(N)cc(=O)[nH]2)cc1,.,.,.,.,.,.,/,/,/,/
Cc1noc(C)c1S(=O)(=O)N(C)C[C@H]1OCCCC[C@H](C)Oc2ccc(NC(=O)Nc3cccc4ccccc34)cc2C(=O)N([C@H](C)CO)C[C@@H]1C,/,/,.,/,/,/,/,/,/,/
N#CCSc1ccc2nc(-c3ccccc3)cn2n1,7.1,1.0,51.4,.,7.5,.,5.8,4.7,.,8.1
CCC(=O)c1ccc(/C=C/c2nc3ccccc3n2C)o1,4.7,1.4,/,.,6.9,24.9,8.8,5.4,.,6.7
Oc1c(N=Nc2ccccc2)sc2ccccc12,5.5,3.5,.,.,18.1,12.6,18.7,7.4,.,18.3
O=C(Nc1ccc(Cl)c(Cl)c1)N1CCC(N2CCCCC2)CC1,.,.,.,/,.,.,/,/,/,/
O=C(Cc1ccccc1)N1CCc2[nH]nc(-c3ccccc3)c2C1,.,.,.,.,.,.,/,/,/,/
SMILES,DAX1 StAR inh,ssDAF-12 act,esBAF inh,Wnt bcat act,hcDAF12 agonist,hgDAF-12 ag,DAX1 conf,SF1 AF2mut Luc,LXRb hcDAF ctr,hcDAF12 conf
COc1ccccc1Nc1nn2c(=O)c3ccc(C(=O)N4CCCCC4)cc3nc2s1,.,.,.,.,.,.,/,/,/,/
Cc1ccc(C)c(NC(=O)[C@@H]2CCCN2S(=O)(=O)c2ccccc2F)c1,.,.,.,.,.,.,/,/,/,/
CC(C)NC(=O)NC(=O)COc1ccc(Br)cc1Br,6.3,.,/,.,7.5,11.7,16.6,6.7,.,6.0
Cc1cc(C)nc(Nc2nc(-c3ccccc3)cs2)n1,4.5,5.0,.,.,22.1,18.4,19.6,8.4,.,36.9
O=C(O)c1ccc(N=NNc2cccc([N+](=O)[O-])c2)cc1,5.1,.,/,?,6.7,.,14.1,8.0,.,.
COc1ccc(-c2cc3c(nn2)-c2ccccc2C3=O)cc1,4.5,2.4,.,.,9.4,12.2,.,.,.,.
COc1cc(/C=C(\C#N)C(=O)Nc2ccccc2)ccc1OCCN1CCOCC1,.,.,.,.,.,.,/,/,/,/
O=C1c2ccccc2CCC12N=NCC2c1ccc(Br)cc1 (configuration not stated),.,.,/,.,.,.,/,/,/,/
COCC#Cc1ccc2c(c1)O[C@H](CN(C)C)[C@@H](C)CN([C@H](C)CO)S2(=O)=O,/,/,.,/,/,/,/,/,/,/
Cc1ccsc1C(=O)N/N=C/c1ccc2c(c1)OCO2,7.7,.,/,.,9.1,14.8,15.0,9.4,.,6.6
COc1ccccc1-c1nc(-c2ccc(Br)o2)no1,7.9,4.5,.,.,26.3,19.8,17.3,8.2,.,21.3
